# Data: ChEMBL document CHEMBL3988442, “University of Dundee, Small-Polar-MMV Screening Library” (2021)
# Out of some 48,000 compounds screened, about 13,000 (27%) showed an effect of 50% or more. The list shows a part of the results.
# Tested on: Wolbachia pipientis
# Assay: Anti-Wolbachia Cell-Based Screen
# Assay type: functional
# Set-up: scale not given: in the data most compounds retested in dose-response had high values
# Details: 5 µM
row,SMILES,Percent Effect [%]
1,CCNC(=O)N1CCC(Nc2nccc(NCC)n2)CC1,-9.692
2,COCCNC(=O)C1CN(Cc2nccs2)Cc2ccnn2C1.O=C(O)C(F)(F)F.O=C(O)C(F)(F)F (centres undefined),-2.959
3,COC(=O)c1cccc(C(=O)N2CCN(c3ccc(Cl)cc3)CC2)n1,100.8
4,c1ccc(CN2CCCC2Cn2cncn2)nc1 (centres undefined),-0.04189
5,CC(=O)N1CCN(C(=O)Cc2cnc(-c3c(Cl)cccc3Cl)s2)CC1,110.1
6,Cl.Cl.Cn1cnc2c(-c3cccnc3)nc(C3CCNCC3)cc21,-57.7
7,CCC(C)N(Cc1sccc1C)C(=O)c1cc(N)ccn1 (centres undefined),107.3
8,COc1cccc(NC(=O)NC(C)c2ccc3c(c2)CC(=O)N3)c1 (centres undefined),-1.814
9,CCN1CCN(c2ccc(C(=O)NCc3cc(C)no3)cc2F)CC1,-18.85
10,CC(C)(C)n1nc(C(=O)NC2CCN(CC(N)=O)CC2)cc1C1CC1,128.2
11,CC(C)NC(=O)NCc1ccnc(N(C)C)n1,-10.55
12,Cn1cc(CN2C[C@@H]3COC[C@]3(COc3ccc(C#N)cn3)C2)cn1,-1.317
13,CCc1nc(CN(C(C)=O)C2CCN(CCc3cnn(C)c3)C2)no1 (centres undefined),-3.276
14,Cc1cc(CNC(=O)c2ccno2)c(C)o1,94.7
15,Cc1ccc(NC2CCN(C(=O)Cc3cccs3)CC2)nn1,103.9
16,CCc1noc(C2CCCCN2C(=O)c2ccoc2C)n1 (centres undefined),16.06
17,COCCN(Cc1ccncc1)C(=O)C1COc2c(cccc2OC)C1 (centres undefined),4.804
18,CC(C)c1ncc2c(n1)CN(Cc1nc(-c3cccs3)no1)CC2,1.311
19,COC(C)C(=O)N(CC(N)=O)Cc1cccc(Oc2ccccc2)c1 (centres undefined),2.959
20,Cc1ccc(CC(=O)N2CCn3cc(Cn4cncn4)nc3C2)cc1,8.244
21,COCCSCC(=O)NC1(c2cccc(Br)c2)CC1,-2.226
22,Cc1nn(C)c(N(C)C)c1CNCC(O)COc1ccc(F)cc1 (centres undefined),-24.06
23,CC(c1nncn1C)n1cc(-c2cc(CN3CCCC3)cs2)nn1 (centres undefined),2.3

row,SMILES,Percent Effect [%]
1,O=C1NCCCC12CCN(c1nc3c(c(C(F)(F)F)n1)CCCC3)C2 (centres undefined),-1.844
2,CCC(CC)CS(=O)(=O)NC(=O)C1CCCC1,-11.88
3,Cc1ccccc1-c1cncc(C2CCN(Cc3cnn(C)c3)CC2)n1,99.14
4,CC(C)(C)OC(=O)N1CCC(C(=O)NCCNc2ncccn2)CC1,98.46
5,CCOc1cc(Cl)c(CN2CCC3(CCCNC3=O)C2)cc1OC (centres undefined),104.3
6,CC1Oc2ccc(S(=O)(=O)NCCCn3ccnc3)cc2NC1=O (centres undefined),-3.003
7,CCNC(=O)c1ccc(CNCc2c(C)nn(C)c2N(C)C)cc1,0.7448
8,Cc1ccc2c(c1)CCC2NCc1c(C)nn(CCO)c1C.Cl (centres undefined),9.193
9,Cc1nn(C)cc1CN1CCCn2nc(CNC(=O)C3CCC3)cc2C1,-11.1
10,COc1c(C(=O)NCc2cccnc2)nnn1Cc1ccc(C)cc1,7.937
11,c1cnc(NCc2noc3c2CN(C2CCOC2)CC3)nc1 (centres undefined),-0.4343
12,CCN1CCC(CC(=O)NCCc2nc(C)c(Cl)s2)CC1,-2.005
13,COc1ccc(CNC(=O)N2CCOCC2C2CC2)c(C)c1 (centres undefined),-4.702
14,CN(C)C(=O)c1cccc(C[S+]([O-])CC(=O)NC2CCCC2)c1 (centres undefined),8.2
15,CN(Cc1nccn1C)CC1CCOc2ccccc2C1 (centres undefined),12.56
16,CN(C)CC(=O)N1CCO[C@@H]2CC(COCc3ccncc3)C[C@H]21 (some centres undefined),100.6
17,COCCN1C(=O)CCC12CCN(c1ncc(F)cn1)CC2.O=C(O)C(F)(F)F,4.325
18,Cc1cnn(C2CN(Cc3nc(-c4cccnc4)no3)C2)c1,94.26
19,COc1ccc(C(=O)N2CCN(C(=O)c3csc(C(C)C)n3)CC2)cc1,-4.051
20,Cc1cc(-c2cnc(N3CCCC(C)C3)nc2-c2cccnc2C)on1.Cl (centres undefined),-3.482
21,c1ccc(Cn2ccnc2CN2CCCC2c2noc(C3CC3)n2)cc1 (centres undefined),9.89
22,COc1ccc2c(c1)Cc1c-2nc(N)c(C#N)c1C1CCOC1 (centres undefined),55.98
23,CCC1CN(C(=O)c2ccccc2N(C)C)CCN1C(C)C (centres undefined),-1.815

row,SMILES,Percent Effect [%]
1,CCCS(=O)(=O)N1CCn2cc(CNc3ccccn3)nc2C1.O=C(O)C(F)(F)F,-1.498
2,CCOCC1CN(Cc2ccoc2)Cc2ncn(CC3CC3)c21 (centres undefined),-9.148
3,Cc1nccc(CN2CC[C@@]3(CCCN3Cc3ccccc3)[C@@H](O)C2)n1,93.51
4,Cn1cc(CN2Cc3cn(C)nc3C(COCC3CC3)C2)cn1 (centres undefined),-9.412
5,CC/C=C(/C)C(=O)NCc1ccnc(OC2CCOCC2)c1,-6.645
6,NC(=O)NC(=O)CN1CCN(CC2CC2)c2ccccc21,-3.453
7,Cc1cccc(CN2CCN(C(=O)c3cc(Cl)c[nH]c3=O)CC2)c1,-10.72
8,CCC(=O)N1CCCN(C(=O)c2cc(C)cc(Br)c2O)CC1,5.319
9,CCNc1ncc(C(=O)NCCc2csc(CSC)n2)cn1,-1.673
10,O=C(NCCCn1ccnc1)c1cccnc1OCC(F)(F)F,88.67
11,COCCn1cc(NCc2c[nH]nc2C(C)(C)C)cn1,0.5813
12,CCCN1CCC(Nc2nc(C)ns2)CC1,-28.04
13,O=C(NC[C@H]1OC[C@@H](NCc2ccccc2)[C@@H]1O)Nc1ccc(F)cc1,-15.63
14,CCc1nc(CN2CCOC(CNc3cccnn3)C2)cs1 (centres undefined),75.15
15,CN1CCN(C(=O)Cc2ccccn2)Cc2cccnc21,-6.313
16,CC(=O)Nc1nc(C(=O)N2CCCCC2Cn2cc(C)cn2)cs1 (centres undefined),67.59
17,CCc1nnc(S(=O)(=O)Cc2cc(Cl)c3c(c2)OCO3)n1C,-5.495
18,CC(C1CCN(Cc2ccc(OC(F)F)cc2)CC1)N1CCOCC1 (centres undefined),6.94
19,CC(C)n1cnnc1CN(C)C(=O)C1CCCN(CC(N)=O)C1 (centres undefined),92.86
20,CCc1cnc(C)nc1NC(C)C(=O)Nc1cc(F)ccc1C (centres undefined),-2.868
21,O=C(NCC1CC1)c1cc2c(s1)CCN2C(=O)c1cccnc1,93.16
22,CN(C)CCN1CCOCC2(CCCN(C(=O)c3cccn3C)C2)C1.O=C(O)C(F)(F)F.O=C(O)C(F)(F)F (centres undefined),-8.448
23,Cc1ccc(N2CC3(COCCN(Cc4ccccn4)C3)OCC2=O)s1.O=C(O)C(F)(F)F.O=C(O)C(F)(F)F (centres undefined),-3.574
